# Data taken from PubChem BioAssay (EPA / NIEHS).
# Results filed as inconclusive are left out. Active and inactive are the calls of the source. Rule for the calls: active = hit-call score of the fitted dose curve at least 0.9, where 1 is the maximum; inconclusive = response in the unintended direction; inactive = score below 0.9.
# Columns and labels:
# [1] = biological target: human Vascular Endothelial Growth Factor Receptor 3 (VEGFR3), FLT4 (gene 2324) (UniProt P35916); assay: NVS_ENZ_hVEGFR3: NovaScreen (NVS) Enzymatic Assay for human Vascular Endothelial Growth Factor Receptor 3 (VEGFR3) (AID 2283229)
# In short: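 Chemicals first run in duplicate at 25 uM, with actives re-tested in concentration series to a top of 50 uM. Recombinant VEGFR3 activity measured after 1 h via fluorescence with mobility-shift product separation; inhibition fitted relative to DMSO.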
# [2] = biological target: rat Constitutive Nitric Oxide Synthase (CNOS), Nos1 (gene 24598) (UniProt P29476); assay: NVS_ENZ_rCNOS: NovaScreen (NVS) Enzymatic Assay for rat Constitutive Nitric Oxide Synthase (CNOS) (AID 2283236)
# In short: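 Single 25 uM duplicate screen, then concentration series to 50 uM for chemicals meeting threshold. Rat brain membrane-derived CNOS activity detected radiometrically by filtration and scintillation counting, 1 h after compound addition; DMSO as baseline.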
# [3] = biological target: Adenosine receptor A1 (Bos taurus) (UniProt P28190); assay: NVS_GPCR_bAdoR_NonSelective: NovaScreen (NVS) G Protein-Coupled Receptor Assay for bovine Adenosine Receptor (AdoR), Non-selective Binding (AID 2283244)
# Protocol: (§1) NVS_GPCR_bAdoR_NonSelective is a biochemical, single-readout assay that uses extracted gene-proteins from Bovine striatal membranes in a tissue-based cell-free assay. Measurements were taken 1 hour after chemical dosing in a 96-well plate.NVS_GPCR_bAdoR_NonSelective is one of one assay component(s) measured or calculated from the NVS_GPCR_bAdoR_NonSelective assay. It is designed to make measurements of radioligand binding, a form of binding reporter, as detected with scintillation counting signals by Filter-based radiodetection technology.Data from the assay component NVS_GPCR_bAdoR_NonSelective was analyzed into 1 assay endpoint. This assay endpoint, NVS_GPCR_bAdoR_NonSelective, was analyzed in the positive analysis fitting direction relative to DMSO as the negative control and baseline of activity. Using a type of binding reporter, loss-of-signal activity can be used to understand changes in the binding as they relate to the gene ADORA1. Furthermore, this assay endpoint can be referred to as a primary readout, because the performed assay has only produced 1 assay endpoint. To generalize the intended target to other relatable targets, this assay endpoint is annotated to the gpcr intended target family, where the subfamily is rhodopsin-like receptor. […]
# [4] = tested on: guinea pig Leukotriene B4 Receptor (LTB4), gene 100379538; assay: NVS_GPCR_gLTB4: NovaScreen (NVS) G Protein-Coupled Receptor Assay for guinea pig Leukotriene B4 Receptor (LTB4) (AID 2283247)
# Protocol: as §1, with “NVS_GPCR_gLTB4” for “NVS_GPCR_bAdoR_NonSelective”, “Guinea pig spleen” for “Bovine striatal”, “2 hours” for “1 hour”, “48-well plate.NVS_GPCR_gLTB4” for “96-well plate.NVS_GPCR_bAdoR_NonSelective”, “NVS_GPCR_gLTB4,” for “NVS_GPCR_bAdoR_NonSelective,”, “Ltb4r.” for “ADORA1.”
# [5] = NVS_GPCR_bNPY_NonSelective: NovaScreen (NVS) G Protein-Coupled Receptor Assay for bovine Neuropeptide Y (NPY) Receptor, Non-selective Binding (AID 2283245)
# In short: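 Displacement of radioligand from bovine hippocampal membrane receptors, read by filtration and scintillation counting after 1 hour. Concentration-response to a top of 50 uM followed a 25 uM duplicate primary screen. Loss of signal versus DMSO.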
# [6] = biological target: human Serotonin, 5-Hydroxytryptamine Receptor 6 (5HT6), HTR6 (gene 3362) (UniProt P50406); assay: NVS_GPCR_h5HT6: NovaScreen (NVS) G Protein-Coupled Receptor Assay for human Serotonin, 5-Hydroxytryptamine Receptor 6 (5HT6) (AID 2283253)
# In short: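 Filter scintillation counting of radioligand displacement from HEK293-expressed 5HT6, 1 hour post-dose, with loss of signal relative to DMSO. Single 25 uM duplicates first, with concentration series for confirmation.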
# [7] = biological target: human Adenosine A2a Receptor (AdoRA2a), ADORA2A (gene 135) (UniProt P29274); assay: NVS_GPCR_hAdoRA2a: NovaScreen (NVS) G Protein-Coupled Receptor Assay for human Adenosine A2a Receptor (AdoRA2a) (AID 2283256)
# Protocol: NVS_GPCR_hAdoRA2a is a biochemical, single-readout assay that uses extracted gene-proteins from HEK293 in a cell-free assay. Measurements were taken 1.5 hours after chemical dosing in a 96-well plate.NVS_GPCR_hAdoRA2a is one of one assay component(s) measured or calculated from the NVS_GPCR_hAdoRA2a assay. It is designed to make measurements of radioligand binding, a form of binding reporter, as detected with scintillation counting signals by Filter-based radiodetection technology.Data from the assay component NVS_GPCR_hAdoRA2a was analyzed into 1 assay endpoint. This assay endpoint, NVS_GPCR_hAdoRA2a, was analyzed in the positive analysis fitting direction relative to DMSO as the negative control and baseline of activity. […] Furthermore, this assay endpoint can be referred to as a primary readout, because the performed assay has only produced 1 assay endpoint. […]
# Binding assays used specific radioligands (tritiated, iodinated) with non-radioactive competitive displacement ligands in agonist or antagonist protocols (as indicated) and various reference compounds and inhibitors to titrate specific binding to receptors and transporters. Most enzyme assays (CYPs, kinases, phosphatases, proteases, HDACs) used recombinant protein and specific substrates (fluorescence mostly, some colorimetric and radioactive) and inhibitors, followed by a biochemical separation of substrate and product. […]
# Sequence of Adenosine receptor A1 (Bos taurus) (P28190 whole entry, looked up): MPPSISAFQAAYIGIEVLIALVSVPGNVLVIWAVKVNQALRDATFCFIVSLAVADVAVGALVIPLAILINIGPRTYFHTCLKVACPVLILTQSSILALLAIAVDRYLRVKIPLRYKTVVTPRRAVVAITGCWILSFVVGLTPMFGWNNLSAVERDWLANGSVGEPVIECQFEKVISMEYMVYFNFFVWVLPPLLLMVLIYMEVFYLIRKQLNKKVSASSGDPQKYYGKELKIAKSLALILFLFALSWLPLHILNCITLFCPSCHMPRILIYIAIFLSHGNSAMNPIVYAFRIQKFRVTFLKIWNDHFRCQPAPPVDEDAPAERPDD
# Sequence of human Adenosine A2a Receptor (AdoRA2a), ADORA2A (gene 135) (P29274 whole entry, looked up): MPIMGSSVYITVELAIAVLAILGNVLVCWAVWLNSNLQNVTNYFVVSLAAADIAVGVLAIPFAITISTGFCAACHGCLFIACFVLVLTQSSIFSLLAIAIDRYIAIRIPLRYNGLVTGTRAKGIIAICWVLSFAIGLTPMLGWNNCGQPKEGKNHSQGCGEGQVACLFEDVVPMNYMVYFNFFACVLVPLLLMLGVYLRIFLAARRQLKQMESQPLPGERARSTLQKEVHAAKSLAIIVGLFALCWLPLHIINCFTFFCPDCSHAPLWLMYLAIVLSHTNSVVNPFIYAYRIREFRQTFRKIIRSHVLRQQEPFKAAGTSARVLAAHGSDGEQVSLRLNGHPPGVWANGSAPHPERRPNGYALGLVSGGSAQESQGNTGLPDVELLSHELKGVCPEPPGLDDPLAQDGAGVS
# Sequence of human Serotonin, 5-Hydroxytryptamine Receptor 6 (5HT6), HTR6 (gene 3362) (P50406 whole entry, looked up): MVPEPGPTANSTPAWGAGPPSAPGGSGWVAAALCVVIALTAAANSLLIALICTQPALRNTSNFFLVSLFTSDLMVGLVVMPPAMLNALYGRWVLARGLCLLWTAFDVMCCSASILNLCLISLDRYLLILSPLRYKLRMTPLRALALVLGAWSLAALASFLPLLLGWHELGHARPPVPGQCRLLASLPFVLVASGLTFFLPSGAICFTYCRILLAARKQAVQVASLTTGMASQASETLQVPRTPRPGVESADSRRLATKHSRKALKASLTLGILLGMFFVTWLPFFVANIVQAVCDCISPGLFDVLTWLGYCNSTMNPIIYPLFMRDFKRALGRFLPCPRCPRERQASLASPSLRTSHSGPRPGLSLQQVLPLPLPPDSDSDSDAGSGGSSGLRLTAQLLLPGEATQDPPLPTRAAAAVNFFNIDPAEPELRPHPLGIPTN
# Sequence of human Vascular Endothelial Growth Factor Receptor 3 (VEGFR3), FLT4 (gene 2324) (P35916 whole entry, looked up): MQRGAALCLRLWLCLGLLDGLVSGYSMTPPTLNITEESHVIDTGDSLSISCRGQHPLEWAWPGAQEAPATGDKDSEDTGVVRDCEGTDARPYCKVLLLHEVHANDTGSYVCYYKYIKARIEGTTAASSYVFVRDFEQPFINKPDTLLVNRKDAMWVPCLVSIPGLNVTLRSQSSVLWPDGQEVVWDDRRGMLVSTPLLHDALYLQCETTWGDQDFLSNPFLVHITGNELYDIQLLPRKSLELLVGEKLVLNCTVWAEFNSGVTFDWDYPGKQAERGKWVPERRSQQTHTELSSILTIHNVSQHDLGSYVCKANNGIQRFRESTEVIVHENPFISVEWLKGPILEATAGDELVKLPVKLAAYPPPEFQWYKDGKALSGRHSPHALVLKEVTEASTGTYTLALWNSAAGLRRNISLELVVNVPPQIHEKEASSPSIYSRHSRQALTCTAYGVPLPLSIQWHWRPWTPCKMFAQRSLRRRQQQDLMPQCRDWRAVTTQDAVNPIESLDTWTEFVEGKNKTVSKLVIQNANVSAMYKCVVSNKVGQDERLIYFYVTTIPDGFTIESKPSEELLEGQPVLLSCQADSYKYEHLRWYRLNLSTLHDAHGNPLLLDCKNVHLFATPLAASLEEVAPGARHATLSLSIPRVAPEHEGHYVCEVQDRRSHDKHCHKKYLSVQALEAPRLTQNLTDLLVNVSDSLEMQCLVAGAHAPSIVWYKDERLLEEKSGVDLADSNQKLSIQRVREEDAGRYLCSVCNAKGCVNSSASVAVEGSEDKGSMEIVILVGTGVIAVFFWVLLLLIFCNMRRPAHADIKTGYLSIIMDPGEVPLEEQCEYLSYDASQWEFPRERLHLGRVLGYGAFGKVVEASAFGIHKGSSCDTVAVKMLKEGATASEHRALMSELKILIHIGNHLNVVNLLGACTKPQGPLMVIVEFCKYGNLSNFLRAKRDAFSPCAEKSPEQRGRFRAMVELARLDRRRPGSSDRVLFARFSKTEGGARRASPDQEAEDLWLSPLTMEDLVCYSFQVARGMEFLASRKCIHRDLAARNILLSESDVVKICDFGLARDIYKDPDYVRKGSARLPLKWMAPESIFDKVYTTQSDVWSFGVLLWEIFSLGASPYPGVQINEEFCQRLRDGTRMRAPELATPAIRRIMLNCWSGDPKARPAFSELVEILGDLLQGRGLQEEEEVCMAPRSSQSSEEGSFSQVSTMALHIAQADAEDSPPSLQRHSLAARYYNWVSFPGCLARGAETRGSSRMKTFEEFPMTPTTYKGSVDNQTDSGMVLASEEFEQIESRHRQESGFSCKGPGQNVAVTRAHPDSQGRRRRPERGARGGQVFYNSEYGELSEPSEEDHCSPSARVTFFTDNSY
# Sequence of rat Constitutive Nitric Oxide Synthase (CNOS), Nos1 (gene 24598) (P29476 whole entry, looked up): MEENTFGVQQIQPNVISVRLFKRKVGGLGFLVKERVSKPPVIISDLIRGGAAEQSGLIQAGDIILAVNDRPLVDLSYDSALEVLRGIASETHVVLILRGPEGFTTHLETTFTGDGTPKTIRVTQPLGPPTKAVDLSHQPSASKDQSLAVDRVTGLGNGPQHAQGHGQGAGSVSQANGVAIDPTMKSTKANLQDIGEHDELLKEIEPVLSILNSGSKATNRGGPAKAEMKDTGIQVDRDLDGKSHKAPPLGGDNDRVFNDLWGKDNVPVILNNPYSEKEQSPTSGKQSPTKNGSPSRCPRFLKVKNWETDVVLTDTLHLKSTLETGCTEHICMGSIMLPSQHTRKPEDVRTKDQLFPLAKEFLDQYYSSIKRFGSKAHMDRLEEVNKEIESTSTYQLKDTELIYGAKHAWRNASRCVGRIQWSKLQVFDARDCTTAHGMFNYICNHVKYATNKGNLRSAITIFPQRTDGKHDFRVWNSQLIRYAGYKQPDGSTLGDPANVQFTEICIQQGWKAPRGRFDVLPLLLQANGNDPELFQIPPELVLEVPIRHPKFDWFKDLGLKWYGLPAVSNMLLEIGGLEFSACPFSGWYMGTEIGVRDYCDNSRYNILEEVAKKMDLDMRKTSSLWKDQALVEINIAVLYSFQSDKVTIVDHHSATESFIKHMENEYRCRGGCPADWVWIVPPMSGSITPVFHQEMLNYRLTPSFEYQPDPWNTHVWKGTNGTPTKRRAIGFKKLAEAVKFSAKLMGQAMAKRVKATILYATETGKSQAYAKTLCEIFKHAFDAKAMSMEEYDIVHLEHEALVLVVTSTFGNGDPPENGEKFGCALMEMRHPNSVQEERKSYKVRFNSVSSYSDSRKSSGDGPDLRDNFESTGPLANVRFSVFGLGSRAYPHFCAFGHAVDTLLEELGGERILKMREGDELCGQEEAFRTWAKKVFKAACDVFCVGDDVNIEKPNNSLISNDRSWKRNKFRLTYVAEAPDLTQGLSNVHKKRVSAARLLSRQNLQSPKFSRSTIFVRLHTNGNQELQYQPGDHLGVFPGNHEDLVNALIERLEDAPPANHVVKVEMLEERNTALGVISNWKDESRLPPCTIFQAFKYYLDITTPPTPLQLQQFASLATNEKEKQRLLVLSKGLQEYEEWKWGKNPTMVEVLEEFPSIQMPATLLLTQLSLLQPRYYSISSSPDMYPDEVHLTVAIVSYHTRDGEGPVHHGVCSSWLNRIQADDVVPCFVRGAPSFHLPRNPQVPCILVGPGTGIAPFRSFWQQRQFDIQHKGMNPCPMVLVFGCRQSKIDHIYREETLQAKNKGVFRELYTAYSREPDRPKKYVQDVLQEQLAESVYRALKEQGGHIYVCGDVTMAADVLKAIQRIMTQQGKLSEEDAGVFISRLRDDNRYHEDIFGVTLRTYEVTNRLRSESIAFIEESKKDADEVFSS
smiles,measurement,setting,value
CCCCCCCCCCCCOS(=O)(=O)O,AC50,[1],29.3 µM (active)
same,outcome,[2],inactive
same,outcome,[3],inactive
same,AC50,[4],25 µM (active)
Cc1[nH]nc2c1N=C(c1ccccc1Cl)c1cc([N+](=O)[O-])ccc1N2,AC50,[1],0.00229 µM (active)
N=C(N)c1ccc(OCCCCCOc2ccc(C(=N)N)cc2)cc1,AC50,[2],6.42 µM (active)
same,AC50,[4],2.4 µM (active)
O=C(c1ccccc1)c1ccccc1,outcome,[3],inactive
CCCCc1oc2ccccc2c1C(=O)c1cc(I)c(OCCN(CC)CC)c(I)c1,outcome,[5],inactive
same,AC50,[6],7.27 µM (active)
CN(Cc1cnc2nc(N)nc(N)c2n1)c1ccc(C(=O)N[C@@H](CCC(=O)O)C(=O)O)cc1,outcome,[6],inactive
same,AC50,[7],9.68 µM (active)
CN(C)c1ccc(C(=C2C=CC(=[N+](C)C)C=C2)c2ccccc2)cc1,outcome,[7],inactive
